Bioassay records: PubChem BioAssay, National Center for Advancing Translational Sciences (NCATS)
Only some compounds are listed: those with a hit (about 11% of all), similar ones and a draw of the others.
ALDH1A1 inh: blocks purified human ALDH1A1 activity. P00352. Purified ALDH1A1, NADH fluorescence, propionaldehyde substrate. Potency, µM (series often up to 75.3 µM), inactives show at the top dose activity, negative = inhibition, usual class: inhibitors. hit rate 7.3% among 220,000. AID 1030;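 further: potency means the concentration at half of the fitted maximal effect; plate controls were no enzyme wells and a reference inhibitor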
HPGD block: HPGD (human) dehydrogenase inhibition | AID 894 | hit rate 4.3% among 150,000 | purified HPGD, NADH fluorescence kinetic, PGE2 substrate | Potency, µM, for the others: top-dose activity change, negative = inhibition, usual class: inhibitors; further: potency means the concentration at half of the fitted maximal effect
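NADH formation kinetics: reaction with 30 uM PGE2 and 1 mM NAD+ (final), 20 nM enzyme, Tris-HCl pH 8 with Tween 20, after 15 min compound preincubation at room temperature. Fluorescence change, last versus first of five reads.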
PNC assembly inh: blocks assembly of the perinucleolar compartment; PC3M PTB-GFP, PNC prevalence imaging, 16 h; stronger effect = lower value; activity change (PNC), negative = inhibition, % at 10 µM; hit rate 3.1% among 140,000;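 active means readout at or below -70, meaning at least 70% loss of cells showing the perinucleolar compartment, a nuclear body marking cancer cells; inconclusive means readout between -30 and a set limit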;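 further: plate controls were DMSO wells for no effect and camptothecin positive control wells for full effect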
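Read-out is percentage of cells bearing a perinucleolar compartment, from automated 20x imaging of fixed, Hoechst-stained PC3M PTB-GFP cells. Cells were seeded 4 h, then exposed 16 h to compound (23 nl of library stock) in duplicate plates.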
An asterisk follows results filed as active; ? = inconclusive; . = not tested or not shown. Unless noted, the call rests on the fitted dose curve; in most records, active means well fitted inhibition curve with a large enough effect (not every such curve was filed as active); inconclusive means small, poorly fitted or top-dose-only effect, or another doubt; inactive means no such curve, though single readings can be large or run the other way. Unless noted, on the % scale 0 is the no-effect control and ±100 the full control effect.

SMILES	ALDH1A1 inh	HPGD block	PNC assembly inh
CC(C)=CC[N+]1(C)CCCCC1	5.9%	-3.4%	15.4
CN(C)Cc1ccccc1-c1cncnc1Nc1ccc(F)cc1	14.1%	-8.7%	.
Cn1c(CCNC(=O)c2cccs2)nnc1SCC(=O)N1CCN(c2ccccc2)CC1	28.2µM*	0.6%	?
CNC(=S)NC1CC2CCC(C1)N2Cc1ccccc1 (configuration not stated)	10.6%	-7.0%	-17.6
C=CCn1c(NC(=O)c2ccc(Br)o2)c(C(=O)OCC)sc1=S	3.55µM*	15.8µM*	-15.0
CCOC(=O)c1c(NC(=O)COc2ncnc3ccccc23)sc(C)c1CC	?	-17.1%	-16.5
CC(Sc1nc2ccccc2s1)C(=O)NC1CCCc2ccccc21 (configuration not stated)	12.6µM*	-3.7%	20.8
CCOC(=O)c1sc(NC(=O)c2cccc(S(=O)(=O)N3c4ccccc4CC3C)c2)cc1C (configuration not stated)	?	-7.5%	-95.0*
Cc1noc(C)c1C(=O)N1CCC(CO)(Cc2ccccc2)CC1	3.98µM*	.	.
